The results in this text go back to PubChem BioAssay AID1053118 (Broad Institute, 2014).

Potency and affinity values are given separately. Active and inactive are the calls of the source.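 How the source made its calls: active means fitted half-maximal concentration for ATP signal loss at most twice the top valid dose; inconclusive means flat curve between -70 and -30%, or an invalid fit; inactive means flat within ±30%, wrong direction, or potency past limit.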

The nature of this assay: HepG2 cell cytotoxicity, dose response, cytotoxicity control, cherry-picks, set 5 (AID 1053118). To be noted: HepG2 viability, ATP luminescence, 72 h; series mostly up to 26 µM.
Consider `O=S(=O)(c1ccccc1F)N1CC[C@@H]2[C@H]1c1cc(-c3cccc(F)c3)ccc1N[C@@H]2CO`, for which the molecule was called inactive. To `O=C(CCC(=O)c1cccs1)NCc1cccnc1` belongs “inactive”; to `CCC(C)(C)NC(=O)C(OC(=O)c1ccco1)c1ccccc1OC` (centres undefined), “inactive”. To `COc1cccc(CN2CCN(C(=O)c3ccc(-c4ccccc4)cc3)CC2)c1OC` belongs “inactive”; to `O=S(=O)(c1ccccc1F)N1CC[C@H]2[C@H](CO)Nc3ccc(-c4cccc(F)c4)cc3[C@H]21`, “inactive”. For the molecule `O=S(=O)(c1ccccc1F)N1CC[C@@H]2[C@H](CO)Nc3ccc(-c4cccc(F)c4)cc3[C@@H]21`, the outcome was inactive.

Regarding `O=S(=O)(c1cccc(F)c1)N1CC[C@@H]2[C@H]1c1cc(-c3cccc(F)c3)ccc1N[C@@H]2CO`, the call was inactive.

As for `C[C@H]1CN([C@@H](C)CO)C(=O)c2cc(-c3ccccc3)cnc2O[C@H]1CN(C)C(=O)c1cccc(F)c1`, the molecule was classed as inactive. To `COc1ccc(CN(C2CCCC2)S(=O)(=O)c2ccc(-n3cnnn3)cc2)cc1OC` belongs “inactive”.

Turning to `N#Cc1ccc(-c2ccc3c(c2)[C@@H]2[C@@H](CCN2S(=O)(=O)c2cccc(F)c2)[C@H](CO)N3)cc1`, the outcome was inactive. On to `C[C@H]1CN([C@@H](C)CO)C(=O)c2cc(-c3ccccc3)cnc2O[C@@H]1CN(C)C(=O)c1cccc(F)c1`, for which the outcome was inactive. The result for `Cc1ccc(NC(=O)COC(=O)c2cc(Cl)ccc2[N+](=O)[O-])c(C)c1` reads “inactive”. The result for `CO[C@H]1CN(C)C(=O)c2cc(NC(=O)Nc3ccc(Cl)c(Cl)c3)ccc2OC[C@@H](C)NC[C@H]1C` reads “inactive”; that for `C[C@@H]1CN([C@H](C)CO)C(=O)c2cc(-c3ccccc3)cnc2O[C@@H]1CN(C)C(=O)c1cccc(F)c1`, “inactive”.
